Results on 30 sequences are retold here after PMC9838217, “Structure of SALL4 zinc finger domain reveals link between AT-rich DNA binding and Okihiro syndrome”.

Substitutions are numbered along the chain they refer to.

Holding throughout (test): HT-SELEX; high values mean tight binding
Conditions in all cases: protein: recombinant; vector His6-GST; dsDNA, one strand shown

The target in assay [1] is T1, SALL4 ZFC4 WT (HT-SELEX) (Mus musculus, UniProt Q8BX22 870-940).
T1 sequence: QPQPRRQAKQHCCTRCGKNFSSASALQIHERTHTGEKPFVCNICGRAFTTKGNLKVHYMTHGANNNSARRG
The procedure, abridged:
(§1)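 Residues 870–940 of mouse SALL4, forming zinc finger cluster 4, were expressed recombinantly, purified, and 1 µg was incubated with library DNA (1.5 µg first cycle, 200 ng later) in 100 µl of 10 mM Tris–HCl pH 7.5, 50 mM NaCl, poly(dI-dC) and DTT for 10 min at room temperature. Washed Ni2+ bead-captured complexes were PCR-amplified and reselected for up to 6 cycles in triplicate, and the products were sequenced on MiSeq and scanned for 6-mers. Binding signal is the fold change in each canonical k-mer's read fraction compared with the initial random library.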

The target in assay [2] is T2, SALL4 ZFC4 R900W (HT-SELEX) (Mus musculus, UniProt Q8BX22 870-940, R900W).
T2 sequence: T1 sequence with R31W
In outline: as §1

Assay [3] has as its target T3, SALL4 ZFC4 G921D (HT-SELEX) (Mus musculus, UniProt Q8BX22 870-940, G921D).
T3 sequence: T1 sequence with G52D
In outline:
as §1

CTCCCC: the figures for the binding signal in assay [1], in assay [2] and in assay [3] were 0.313 ± 0.0129 fold-change vs cycle 0, 0.36 ± 0.0359 fold-change vs cycle 0 and 0.456 ± 0.0544 fold-change vs cycle 0, respectively.

Regarding GTTTCA, the binding signal in assay [1] worked out at 1.26 ± 0.0534 fold-change vs cycle 0; in assay [2], 1.32 ± 0.0266 fold-change vs cycle 0; in assay [3], 1.31 ± 0.0949 fold-change vs cycle 0.

As for AATCTG, the binding signal worked out at 1.22 ± 0.0563 fold-change vs cycle 0 in assay [1], 1.28 ± 0.0883 fold-change vs cycle 0 in assay [2] and 1.25 ± 0.0941 fold-change vs cycle 0 in assay [3].

For the sequence AGCCCT, the binding signal in assay [1] turned out to be 0.343 ± 0.0204 fold-change vs cycle 0; in assay [2] it was 0.423 ± 0.0426 fold-change vs cycle 0; in assay [3] it was 0.56 ± 0.0891 fold-change vs cycle 0.

On to CGACAA, for which the binding signal worked out at 0.4483 ± 0.00206 fold-change vs cycle 0 in assay [1], 0.523 ± 0.0149 fold-change vs cycle 0 in assay [2] and 0.653 ± 0.0169 fold-change vs cycle 0 in assay [3].

Turning to CGGGTA, the binding signal in assay [1] was determined as 0.363 ± 0.0204 fold-change vs cycle 0; in assay [2], 0.435 ± 0.0153 fold-change vs cycle 0; in assay [3] it was 0.521 ± 0.0456 fold-change vs cycle 0.

Regarding ACACCT, the binding signal in assay [1] is 0.834 ± 0.0401 fold-change vs cycle 0; in assay [2] it was 0.949 ± 0.0347 fold-change vs cycle 0; in assay [3], 0.979 ± 0.022 fold-change vs cycle 0.

Turning to AAATCA, the binding signal turned out to be 1.98 ± 0.081 fold-change vs cycle 0 in assay [1], 1.8 ± 0.0687 fold-change vs cycle 0 in assay [2] and 1.7 ± 0.128 fold-change vs cycle 0 in assay [3].

Turning to CGAAAA, the values for the binding signal in assay [1], in assay [2] and in assay [3] were 0.827 ± 0.0572 fold-change vs cycle 0, 0.851 ± 0.0107 fold-change vs cycle 0 and 0.912 ± 0.0336 fold-change vs cycle 0, respectively.

On to AACGTC, for which the binding signal was 0.624 ± 0.0116 fold-change vs cycle 0 in assay [1], 0.722 ± 0.0138 fold-change vs cycle 0 in assay [2] and 0.813 ± 0.0314 fold-change vs cycle 0 in assay [3].

In the case of GCTACA, the figures for the binding signal in assay [1], in assay [2] and in assay [3] were 0.6 ± 0.0288 fold-change vs cycle 0, 0.67 ± 0.0106 fold-change vs cycle 0 and 0.752 ± 0.0182 fold-change vs cycle 0, respectively.

In the case of GCCAAA, the binding signal in assay [1] was found to be 0.353 ± 0.00667 fold-change vs cycle 0; in assay [2], 0.404 ± 0.0166 fold-change vs cycle 0; in assay [3], 0.545 ± 0.0739 fold-change vs cycle 0.

With GGTGAA, the values for the binding signal in assay [1], in assay [2] and in assay [3] were 0.8 ± 0.0301 fold-change vs cycle 0, 0.905 ± 0.0496 fold-change vs cycle 0 and 0.952 ± 0.0511 fold-change vs cycle 0, respectively.

As to ACACTA, the binding signal amounted to 1.26 ± 0.0187 fold-change vs cycle 0 in assay [1], 1.3934 ± 0.0013 fold-change vs cycle 0 in assay [2] and 1.36 ± 0.0513 fold-change vs cycle 0 in assay [3].

On to ACACGA, for which the figures for the binding signal in assay [1], in assay [2] and in assay [3] were 0.663 ± 0.0255 fold-change vs cycle 0, 0.777 ± 0.0248 fold-change vs cycle 0 and 0.869 ± 0.0214 fold-change vs cycle 0, respectively.

For the sequence AACTAT, the figures for the binding signal in assay [1], in assay [2] and in assay [3] were 2.16 ± 0.123 fold-change vs cycle 0, 1.96 ± 0.0882 fold-change vs cycle 0 and 1.76 ± 0.173 fold-change vs cycle 0, respectively.

For the sequence ATGACG, the binding signal is 0.724 ± 0.0223 fold-change vs cycle 0 in assay [1], 0.789 ± 0.0467 fold-change vs cycle 0 in assay [2] and 0.852 ± 0.0204 fold-change vs cycle 0 in assay [3].

For AACCAC, the binding signal in assay [1] was 0.74 ± 0.0275 fold-change vs cycle 0; in assay [2] it was 0.83 ± 0.0479 fold-change vs cycle 0; in assay [3], 0.879 ± 0.0101 fold-change vs cycle 0.

With CAGAGC, the binding signal came out at 0.315 ± 0.0109 fold-change vs cycle 0 in assay [1], 0.382 ± 0.0231 fold-change vs cycle 0 in assay [2] and 0.524 ± 0.0543 fold-change vs cycle 0 in assay [3].

With CGGTAA, the binding signal turned out to be 0.676 ± 0.0195 fold-change vs cycle 0 in assay [1], 0.74 ± 0.026 fold-change vs cycle 0 in assay [2] and 0.792 ± 0.0302 fold-change vs cycle 0 in assay [3].

Turning to GATCAC, the results for the binding signal in assay [1], in assay [2] and in assay [3] were 0.862 ± 0.0581 fold-change vs cycle 0, 1.01 ± 0.0278 fold-change vs cycle 0 and 1.11 ± 0.0305 fold-change vs cycle 0, respectively.

As for CATAGG, the binding signal turned out to be 0.854 ± 0.0242 fold-change vs cycle 0 in assay [1], 0.918 ± 0.0253 fold-change vs cycle 0 in assay [2] and 0.978 ± 0.022 fold-change vs cycle 0 in assay [3].

For CTGTAA, the values for the binding signal in assay [1], in assay [2] and in assay [3] were 1.29 ± 0.062 fold-change vs cycle 0, 1.42 ± 0.0769 fold-change vs cycle 0 and 1.33 ± 0.121 fold-change vs cycle 0, respectively.

For the sequence ACTGTG, the binding signal in assay [1] was determined as 0.743 ± 0.0431 fold-change vs cycle 0; in assay [2], 0.842 ± 0.0558 fold-change vs cycle 0; in assay [3], 0.876 ± 0.035 fold-change vs cycle 0.

Turning to CCCTTC, the binding signal in assay [1] was found to be 0.486 ± 0.0255 fold-change vs cycle 0; in assay [2], 0.614 ± 0.0191 fold-change vs cycle 0; in assay [3], 0.653 ± 0.0312 fold-change vs cycle 0.

As for ACTTCG, the binding signal in assay [1] is 0.679 ± 0.0273 fold-change vs cycle 0; in assay [2], 0.7885 ± 0.004 fold-change vs cycle 0; in assay [3] it was 0.854 ± 0.0495 fold-change vs cycle 0.

Turning to GAAAGA, the figures for the binding signal in assay [1], in assay [2] and in assay [3] were 1.32 ± 0.0648 fold-change vs cycle 0, 1.52 ± 0.0726 fold-change vs cycle 0 and 1.36 ± 0.0863 fold-change vs cycle 0, respectively.

As for GTTTTA, the binding signal in assay [1] stood at 1.65 ± 0.0877 fold-change vs cycle 0; in assay [2], 1.66 ± 0.0685 fold-change vs cycle 0; in assay [3] it was 1.54 ± 0.113 fold-change vs cycle 0.

Turning to TAGGGA, the binding signal was determined as 0.931 ± 0.0124 fold-change vs cycle 0 in assay [1], 0.998 ± 0.0215 fold-change vs cycle 0 in assay [2] and 1.02 ± 0.0328 fold-change vs cycle 0 in assay [3].

On to AAACTC, for which the values for the binding signal in assay [1], in assay [2] and in assay [3] were 1.19 ± 0.0627 fold-change vs cycle 0, 1.3 ± 0.0461 fold-change vs cycle 0 and 1.28 ± 0.0858 fold-change vs cycle 0, respectively.
